Screens deposited in PubChem BioAssay by The Scripps Research Institute Molecular Screening Center.
In the library only some 4.1% were active in any assay of this set; here they are far more common.
DAX1 inh-1: inhibitors of human orphan nuclear receptor DAX1 (NR0B1); P51843; HEK293 Gal4-DAX1 luciferase reporter, luminescence; inhibition, % at 6.75 µM; hit rate 0.99% among 340,000;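 active = inhibition above the mean over all tested compounds plus 3 SD, cut at about 4.2% in these data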;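 also: 0% = DAX1-transfected cells with DMSO and 100% = empty-vector control cells with DMSO; inhibition shows as a rise in luminescence from relieved DAX1 repression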
Target sequence (P51843 207-470 limits assumed): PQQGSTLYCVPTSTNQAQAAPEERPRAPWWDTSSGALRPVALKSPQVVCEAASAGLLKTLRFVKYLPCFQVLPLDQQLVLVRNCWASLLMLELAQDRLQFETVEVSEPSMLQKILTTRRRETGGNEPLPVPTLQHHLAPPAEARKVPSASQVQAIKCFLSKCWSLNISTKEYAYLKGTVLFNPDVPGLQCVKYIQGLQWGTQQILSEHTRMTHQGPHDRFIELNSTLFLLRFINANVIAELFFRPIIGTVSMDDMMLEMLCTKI
ssDAF-12 act: S. stercoralis DAF-12 activation, primary screen. HEK293 ssDAF-12/GRIP1 lit1-tk-luc reporter, luminescence; % of 3 µM dafachronic acid response. activation, % at 6.8 µM. hit rate 1% among 370,000. AID 652126;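 active = activation above the mean over all tested compounds plus 3 SD, cut at about 0.9% in these data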;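 also: 0% = DMSO-only wells and 100% = 3 µM delta7-dafachronic acid wells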
hgDAF12 agonist: hgDAF-12 agonism, primary luciferase screen; HEK293 GAL4-hgDAF12 UAS-luciferase reporter, agonist luminescence; normalized to butyrate control; hit rate 1.8% among 370,000; activation, % at 6.8 µM; AID 687014;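 active = activation above a cutoff set at the mean of all screened compounds plus 3 SD, cut at about 10% in these data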;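 also: 0% = DMSO wells and 100% = sodium butyrate wells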
hcDAF-12 act: activators of H. contortus DAF-12 nuclear receptor; AID 652067; activation, % at 6.8 µM; HEK293 hcDAF-12 lit1-tk-luc reporter, luminescence; 0% DMSO, 100% Δ7-dafachronic acid; hit rate 1.4% among 370,000;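 active = activation above the mean of all tested compounds plus 3 SD, cut at about 5.5% in these data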;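 also: 100% = response to 3 µM Δ7-dafachronic acid high control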
DAX1 inh-2: blocks DAX1 repression of SF-1 activated StAR promoter. HEK293T StAR-luciferase reporter, SF-1/DAX-1 repression relief. inhibition, % at 6.8 µM. hit rate 1.1% among 370,000. AID 652010;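 active = inhibition above the mean over all tested compounds plus 3 SD, cut at about 3.6% in these data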;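 also: 0% = DAX-1 cells with DMSO and 100% = cells lacking DAX-1 with DMSO; higher inhibition means more luminescence from relief of DAX-1 repression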
DAX1 conf: NR0B1 (human) inhibition, confirmation | HEK293T StAR-promoter luciferase reporter, SF-1/DAX-1 repression | hit rate 87% among 2,400 | inhibition, % at 6.8 µM | AID 652134 | shares compounds with DAX1 inh-2;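 active = inhibition above the average of every tested compound plus 3 SD, cut at about 3.8% in these data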;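 also: 0% = DAX-1 cells with DMSO and 100% = no DAX-1 control cells with DMSO; active compounds raise luminescence by relieving repression of the StAR reporter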
Target sequence (P51843 whole entry, looked up): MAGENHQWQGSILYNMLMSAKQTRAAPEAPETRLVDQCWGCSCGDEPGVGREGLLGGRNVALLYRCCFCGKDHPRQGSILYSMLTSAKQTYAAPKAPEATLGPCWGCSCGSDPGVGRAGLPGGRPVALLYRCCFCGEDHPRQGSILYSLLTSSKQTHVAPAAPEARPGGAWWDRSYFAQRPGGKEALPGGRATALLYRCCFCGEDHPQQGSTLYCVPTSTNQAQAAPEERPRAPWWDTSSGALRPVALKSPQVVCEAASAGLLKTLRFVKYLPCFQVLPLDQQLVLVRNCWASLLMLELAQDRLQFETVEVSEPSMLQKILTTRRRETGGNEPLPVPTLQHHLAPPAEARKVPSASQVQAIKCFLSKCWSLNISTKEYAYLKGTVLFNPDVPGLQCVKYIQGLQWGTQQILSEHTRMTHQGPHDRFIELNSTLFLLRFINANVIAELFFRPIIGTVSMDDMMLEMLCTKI
SF1 mutant ctr: counter-screen for DAX1 inhibitors: nonselective inhibitors with SF-1 AF2 mutant. hit rate 78% among 2,400. shares compounds with DAX1 inh-2. AID 652136. HEK293 StAR-luciferase, luminescence. inhibition, % at 6.8 µM;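 active = inhibition above the mean of all tested compounds plus 3 SD, cut at about 3% in these data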;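 also: 0% = DAX-1 transfected cells with DMSO and 100% = cells without DAX-1 with DMSO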
LXRb hcDAF ctr: activates human LXR-beta, counter-screen for hcDAF-12 agonists | HEK293 Gal4-LXR tk-luc reporter, luminescence, 24 h; normalized: DMSO 0%, positive control 100% | activation, % at 6.8 µM | shares compounds with hcDAF-12 act | 3,400 tested, under 10 active;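 active = mean percent activation of the reporter above a cutoff set as the average over tested compounds plus their standard deviation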
hcDAF12 ag: confirmation of H. contortus DAF-12 agonists; AID 743032; activation, % at 6.8 µM; HEK293 hcDAF-12 lit1-tk-luc reporter, luminescence; % of Δ7-dafachronic acid response; hit rate 61% among 3,400; shares compounds with hcDAF-12 act;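 active = mean activation across triplicate tests above the threshold derived from the earlier primary screen, cut at about 5.5% in these data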;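 also: 0% = DMSO only wells and 100% = 3 µM Δ7-dafachronic acid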
hgDAF12 conf: hgDAF-12 agonism, confirmation assay | shares compounds with hgDAF12 agonist | HEK293 GAL4-hgDAF12 luciferase reporter, agonist mode; percent of butyrate response | activation, % at 6.8 µM | hit rate 80% among 3,300;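 active = mean activation over triplicate wells above the hit cutoff derived from the earlier primary screen, cut at about 11% in these data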;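 also: 0% = DMSO low control and 100% = 2 mM sodium butyrate high control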
LXRb DAF12 ctr: counter-screen for DAF-12 agonists: agonists of human LXR-beta | 3,300 tested, under 10 active | shares compounds with hgDAF12 agonist | HEK293 Gal4-LXR luciferase reporter, 24 h | activation, % at 6.8 µM;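 active = mean activation of the triplicate above a set limit carried over from the primary screen, none filed active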
* = called active by the depositor; . = not tested or not shown.

SMILES	DAX1 inh-1	ssDAF-12 act	hgDAF12 agonist	hcDAF-12 act	DAX1 inh-2	DAX1 conf	SF1 mutant ctr	hgDAF12 conf	LXRb DAF12 ctr	others
C/C(=N\NC(=O)c1nn(C)c(C)c1Br)c1ccc(NC(=O)c2ccoc2C)cc1	0	0	20*	8.5*	5.5*	3	1	2	0	LXRb hcDAF ctr=-1;hcDAF12 ag=-2
Cc1cc(C)cc(C(=O)Oc2cc(C)[nH]c(=O)c2[N+](=O)[O-])c1	1	-1	0	8.5*	0	.	.	.	.	LXRb hcDAF ctr=0;hcDAF12 ag=1
Clc1ccc(/C=N/Nc2ccccn2)cc1	4	0	10	2	2	.	.	.	.
C=CCN1C(=O)c2n[nH]c(C)c2C1c1ccc(C)cc1 (stereo unspecified)	.	-1	-1	1	0	.	.	.	.
C[C@@H]1CN(C(=O)OC(C)(C)C)CCN1c1ccc(N2CCN(Cc3ccccc3)[C@@H](C)C2)c(C#N)c1	.	-2	1	-3	-4	.	.	.	.
O=C(Nc1ccc(N2CCCC2)cc1)c1ccc(Br)o1	1	1	16*	9.2*	6.0*	12*	6.0*	17*	1	LXRb hcDAF ctr=2;hcDAF12 ag=7.9*
Cc1ccnc(SCc2cn3c(C)cc(C)nc3n2)n1	-1	-1	1	-1	0	.	.	.	.
O=C(Nc1ccc(F)cc1F)c1cc(-c2ccc(Cl)cc2)nc2ccccc12	.	-1	1	-1	0	.	.	.	.
Cc1cc(C)n2cc(COc3ccc4ccccc4c3)nc2n1	2	1	17*	8.0*	6.3*	15*	8.8*	17*	1	LXRb hcDAF ctr=1;hcDAF12 ag=6
C[C@]12Cc3ccccc3C1CC1=N[C@@H](C3CCCCC3)O[C@@]13C[C@@H]2C(=O)N3C1CCN(Cc2ccccc2)CC1 (stereo partly specified)	.	0	1	0	0	.	.	.	.
COc1ccc(-c2cc(-c3nnc(SCC(=O)Nc4cccc(Cl)c4C)n3N)[nH]n2)cc1	.	0	-1	-4	-1	.	.	.	.
Cc1nn(-c2ccccc2)c2sc(C(=O)NC3CCCC3)cc12	.	-1	-5	-2	-2	.	.	.	.
ON=C(CCc1ccccc1)c1ccccc1	.	0	15*	7.0*	5.1*	12*	6.7*	16*	1	LXRb hcDAF ctr=1;hcDAF12 ag=5.8*
O=C(CSc1cccc[n+]1[O-])c1ccccc1Br	0	-1	2	-1	2	.	.	.	.
CC[C@H](CCCc1ccc(OC)cc1)CCC(=O)N1CCOCC1	.	-2	-2	-2	-1	.	.	.	.
Cc1ccc(C)c(S(=O)(=O)Nc2ccc(O)c3ccccc23)c1	-2	-1	-4	8.0*	-1	.	.	.	.	LXRb hcDAF ctr=0;hcDAF12 ag=3
O=C(CSc1nc2ccccc2c(=O)[nH]1)c1cccs1	1	-1	1	0	1	.	.	.	.
C=CCn1c(C)cc(C(=O)Cn2nc(C(=O)O)c3ccccc3c2=O)c1C	2	0.9*	15*	2	5.0*	10*	4.0*	13*	1
CN(Cc1ccccc1)C(=O)c1cccc(NC(=O)Cc2ccc(NC(=O)C3CCCN(S(=O)(=O)c4cccc([N+](=O)[O-])c4)C3)cc2)c1 (stereo unspecified)	.	-1	-2	0	-1	.	.	.	.
Cc1cc(-c2nc3ccccc3[nH]2)ccc1N	2	1.2*	15*	6.4*	8.0*	14*	7.2*	17*	1
CC(C)N1CCc2c(sc(NC(=O)C(F)F)c2-c2nc3ccccc3s2)C1	.	-2	5	0	.	.	.	.	.
CCOC(=O)[C@H](Cc1ccccc1)NC(=O)[C@H]1C[C@@]2(N3CCCCC3)c3ccccc3N(C(=O)OC(C)(C)C)[C@H]2N1C(=O)OC(C)(C)C	.	-1	1	0	-2	.	.	.	.
O=C(Nc1ccccc1)c1ccc2ccccc2n1	5.6*	1.9*	19*	18*	5.4*	13*	9.8*	22*	1	LXRb hcDAF ctr=1;hcDAF12 ag=16*
CC1C2CC(C/C2=N/NC(=O)c2cccs2)C1(C)C (stereo unspecified)	3	0	13*	3	5.0*	1	1	0	0
CC(=O)c1cccc(NC(=O)c2cc(C(C)C)on2)c1	0	0	17*	5	5.2*	11*	8.0*	10*	1
SMILES	DAX1 inh-1	ssDAF-12 act	hgDAF12 agonist	hcDAF-12 act	DAX1 inh-2	DAX1 conf	SF1 mutant ctr	hgDAF12 conf	LXRb DAF12 ctr	others
N/C(=N\N=C\c1cccc(O)c1)c1nonc1N	-1	3.2*	20*	13*	7.2*	15*	11*	17*	1	LXRb hcDAF ctr=2;hcDAF12 ag=9.0*
O/N=C(\COc1ccccc1O)c1ccccc1	-1	-1	0	0	0	.	.	.	.
COc1ccc2oc(=Nc3ccccc3)c(-c3nc4ccccc4[nH]3)cc2c1	1	3.8*	21*	22*	5.0*	3.7*	2	.	.	LXRb hcDAF ctr=1;hcDAF12 ag=8.0*
O=C(Nc1nccs1)c1cncc(Br)c1	1	0	15*	7.9*	6.3*	7.6*	6.3*	11*	0	LXRb hcDAF ctr=1;hcDAF12 ag=6.0*
COc1ccc2oc(=Nc3cccc(F)c3)c(C(N)=O)cc2c1	0	-1	10	2	1	.	.	.	.
Cc1nnc(NC(=O)c2oc3ccccc3c2C)s1	1	1.4*	15*	11*	8.9*	10.0*	9.5*	10*	1	LXRb hcDAF ctr=1;hcDAF12 ag=12*
Brc1csc(/C=N/Nc2nc3ccccc3s2)c1	4	2.4*	20*	13*	5.9*	15*	11*	.	.	LXRb hcDAF ctr=2;hcDAF12 ag=9.1*
c1ccc(-c2ccccn2)nc1	-1	-1	4	-1	2	.	.	.	.
O=c1[nH]c(/C=C\c2cccc(F)c2)nc(O)c1[N+](=O)[O-]	1	-1	0	0	0	.	.	.	.
Cc1cc(-c2ccncc2)n2ncc(-c3ccccc3)c2n1	.	2.5*	19*	11*	13*	19*	9.5*	23*	1	LXRb hcDAF ctr=2;hcDAF12 ag=11*
CNc1ccc(C=C2C=Cc3ccccc32)cc1	4.7*	1	15*	9.1*	7.3*	17*	7.2*	.	.	LXRb hcDAF ctr=2;hcDAF12 ag=11*
CCOC(=O)CSc1nc2ccc(C)cc2cc1C#N	4	0	14*	8.9*	5.6*	13*	10.0*	20*	1	LXRb hcDAF ctr=1;hcDAF12 ag=4
NC(=O)c1ncn([C@@H]2O[C@H](C(=O)N[C@H](Cc3c[nH]c4ccccc34)C(=O)N3CCN(C(=O)C4CC4)CC3)[C@@H](O)[C@H]2O)n1	.	0	1	-1	0	.	.	.	.
